3CLpro inhibitor – SARS-CoV 3CLpro protease inhibition; recombinant SARS-CoV 3CLpro, quenched FRET peptide cleavage; inhibition, % at 6 µM; hit rate 0.14% among 290,000; AID 1706; P0C6X7; in the data active means inhibition above about 12%
DUSP3 inh – inhibitors of human VHR1 phosphatase (DUSP3); inhibition, % at 13.3 µM; recombinant VHR phosphatase, pNPP absorbance; hit rate 0.52% among 290,000; P51452; in the data active means inhibition above about 50%
Target sequence (P51452 whole entry, looked up): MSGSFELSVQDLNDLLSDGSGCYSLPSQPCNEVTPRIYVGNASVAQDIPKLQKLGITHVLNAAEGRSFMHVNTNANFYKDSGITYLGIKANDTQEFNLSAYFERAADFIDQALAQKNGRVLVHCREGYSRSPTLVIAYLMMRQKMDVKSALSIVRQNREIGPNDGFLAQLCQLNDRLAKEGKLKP
PrPC surface inh – inhibitors of human cell surface prion protein PrPC; P04156; TR-FRET read-out; inhibition, % at 13.8 µM; hit rate 0.43% among 370,000; in the data active means inhibition above about 24%; further: 0% = median of the test wells and 100% = reference compound wells
BJeLR viability – kills HRASV12-expressing BJeLR cells. BJeLR (HRASV12) viability, CellTiter-Glo ATP luminescence, 48 h. inhibition, % (no concentration beside the values). hit rate 0.17% among 300,000. AID 1554; in the data active means inhibition above about 50%
Active calls of the source: *; . = no result shown. A selection: hits, their analogues and other compounds. The true share with any hit is near 1.1%.

SMILES	3CLpro inhibitor	DUSP3 inh	PrPC surface inh	BJeLR viability
O=C(Nc1cccc(F)c1)c1c(O)c2ccccc2[nH]c1=O	-3	50*	4	7
CCOc1ccc(CNC(=O)c2ccc3c(c2)N(CC)CCS3)cc1	11	13	3	4
CC(C)(C)c1ccc2c(c1)OC(C(=O)N/N=C\c1ccncc1)CO2 (stereo unspecified)	3	13	0	6
O=C(N/N=C/c1cccc([N+](=O)[O-])c1)c1cc(-c2ccc3c(c2)OCO3)n[nH]1	-1	51*	2	2
Cc1c(C(=O)NC2CCOC2)oc2c(F)cccc12 (stereo unspecified)	-5	53*	-2	6
Cc1ccc(C(=O)Sc2cccccc2=O)cc1	9	5	7	104*
COc1ccc(N=Nc2n(C)c3ccccc3[n+]2C)cc1	3	5	.	52*
COC(C(=O)N/N=C(\C)c1ccc(C)cc1)c1ccccc1 (stereo unspecified)	0	52*	-5	1
COC(=O)C1C(=O)C=C(Nc2ccc(F)cc2)CC1c1ccc(OC)cc1 (stereo unspecified)	-2	15	0	-1
O=c1cc2c(=O)oc3cc(O)c(O)oc3c2c(O)c1O	0	112*	-8	23
Cc1cccc(/C=C\c2nc3ccccc3c(=O)[nH]2)c1	-1	7	-2	45
CC(C)(C)c1cc(CCC(=O)N2CCC2)cc(C(C)(C)C)c1O	-1	-11	21	1
O=C(CS(=O)c1ccc(C(F)(F)F)cc1[N+](=O)[O-])Oc1ccc(Cl)cc1 (stereo unspecified)	4	51*	-18	-1
COc1ccc(C2Nc3ccccc3C(=O)N2NC(C)=O)c(OC)c1 (stereo unspecified)	-2	53*	7	2
COC(=O)c1c(NC(=O)C2CCCCC2C(=O)O)sc2c1CCCCC2 (stereo unspecified)	6	26	1	4
CCN1C(C#N)=C(C#N)N=C(C)CC1(C)C	-2	53*	-5	-8
CCN(CC)C(=O)[C@H]1C[C@H](CC(=O)NCCN2CCOCC2)C(=O)N2CCc3c([nH]c4cc(-c5ccco5)ccc34)[C@]12C	.	.	-5	.
C/C(=N\NC(=O)c1ccc(Cl)c(Cl)c1)c1ccccn1	3	23	-2	39
Cc1ccc(NS(=O)(=O)c2ccc(NC(=O)CN(c3cc([N+](=O)[O-])ccc3C)S(C)(=O)=O)cc2)c(C)c1	1	-2	-7	65*
COc1ccc(C(C(=O)NC2CCCCC2)N(C(=O)CCl)c2cccc(Cl)c2)cc1 (stereo unspecified)	3	5	2	119*
O=C(Nc1nncs1)C1COc2ccccc2O1 (stereo unspecified)	2	-8	8	6
CCCN1C=CC(=C2C(=O)c3ccccc3C2=O)C=C1	-5	-8	-44	68*
COc1ccc(OCC(O)Cn2c(N3CCCCC3)nc3c2c(=O)n(C)c(=O)n3C)cc1 (stereo unspecified)	2	58*	2	-8
Cc1ccc2[nH]cc(CCNC(=O)c3cccs3)c2c1	2	52*	6	4
O=C(NCc1ccccc1F)C1CCCN1S(=O)(=O)c1ccc(F)cc1 (stereo unspecified)	3	59*	4	-2
SMILES	3CLpro inhibitor	DUSP3 inh	PrPC surface inh	BJeLR viability
C=CC[C@]12C[C@@]3(O[C@H](c4ccc(C(F)(F)F)cc4)N=C3C[C@H](c3ccc(OC)cc3)[C@H]1C)N(Cc1ccncc1)C2=O	.	.	3	.
O=C(Nc1ccc(-n2cnnn2)cc1)C1CCCN1C(=O)NC1CCCCC1 (stereo unspecified)	-6	21	-9	5
O=C(CSc1n[nH]c(-c2ccccc2O)n1)N1CCCc2ccccc21	1	52*	-2	-14
CSc1ncc(Cl)c(C(=O)NCc2ccc3c(c2)OCO3)n1	0	22	-1	-5
C[C@H]1[C@@H](OC(=O)Nc2cccc(C(F)(F)F)c2)CC[C@@]23CCCN2C(=O)CCC[C@@H]13	.	.	-1	.
Cc1ccccc1N=C1NC(=O)/C(=C/c2cccn2-c2cccc(C(=O)O)c2)S1	-3	56*	8	2
COc1ccccc1NCc1nc2ccccc2n1C	.	.	8	.
C=C[C@@]1(C)CC(=O)[C@]2(O)[C@@]3(C)[C@@H](O)CCC(C)(C)[C@@H]3[C@H](OC(C)=O)[C@H](O)[C@@]2(C)O1	.	.	21	-1
O=C1NC(Cc2ccc(O)cc2)c2nc3ccc(F)cc3c(=O)n2-c2cc(Cl)ccc21 (stereo unspecified)	.	.	2	.
COC(=O)[C@]12CCCCC=C1N(CCc1ccc(OC)c(OC)c1)C(=O)[C@H](CC(=O)NCCCCc1ccccc1)C2	.	.	6	.
COc1ccc(C)cc1S(=O)(=O)NCCN1CCOCC1	-5	31	-7	7
COC(=O)CCC(=O)NC1CC(C)(C)Cc2c1cnn2-c1ccccc1 (stereo unspecified)	-5	57*	7	2
NC(=O)N/N=C/c1coc2ccc3ccccc3c2c1=O	0	10	1	0

Screens as filed in PubChem.
